An excerpt weighted towards active compounds, which were near 3.8% of everything screened.
KCNH2 3.1 block – KCNH2 3.1 (human) potassium channel inhibition. 0.95% of 340,000 active. U2OS KCNH2 3.1, thallium flux FluxOr; active compounds read low. activity change, % (tested at about 1.8 µM). AID 720553;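 active = maximum activity change below -70%; inconclusive = maximum activity change from -70% to -50%; inactive = maximum activity change above -50%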;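 note: thallium influx rate constant from kinetic fluorescence after stimulation buffer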
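Thallium flux via FluxOr fluorescence (Red40 quencher, 45 min loading) in U2OS cells virally expressing the KCNH2 3.1 isoform (1.77 x 10^8 /mL virus, overnight at 37 C). Rate constants from 2-min kinetic reads post-stimulation, normalised to positive and negative controls.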
VDR inhibitor – blocks the human vitamin D receptor; 0.93% of 400,000 active; VDR-SRC2-3 peptide fluorescence polarization, 2 h; Potency, µM, actives largely listed as inhibitors; P11473
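Measured by FP: displacement of SRC2-3 coactivator peptide from VDR by library compounds, following a two-hour ambient incubation.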
MBNL1 CUG block – MBNL1-poly(CUG) RNA binding inhibition | Potency, µM (doses to about 57.5 µM), actives largely listed as inhibitors | Q9NR56 | 0.036% of 280,000 active | TR-FRET MBNL1-His/biotin-(CUG)12 binding, 665/545 ratio | AID 2675; active = well fitted inhibition curve with a large enough effect in the signal ratio, with a control signal flat, not every such curve was filed as active; inconclusive = small, poorly fitted or top-dose-only effect, or effect the other way, or a change in a side signal; inactive = no such curve, though single readings can be large or run the other way; the % refers to the signal ratio
Target sequence (Q9NR56 whole entry, looked up): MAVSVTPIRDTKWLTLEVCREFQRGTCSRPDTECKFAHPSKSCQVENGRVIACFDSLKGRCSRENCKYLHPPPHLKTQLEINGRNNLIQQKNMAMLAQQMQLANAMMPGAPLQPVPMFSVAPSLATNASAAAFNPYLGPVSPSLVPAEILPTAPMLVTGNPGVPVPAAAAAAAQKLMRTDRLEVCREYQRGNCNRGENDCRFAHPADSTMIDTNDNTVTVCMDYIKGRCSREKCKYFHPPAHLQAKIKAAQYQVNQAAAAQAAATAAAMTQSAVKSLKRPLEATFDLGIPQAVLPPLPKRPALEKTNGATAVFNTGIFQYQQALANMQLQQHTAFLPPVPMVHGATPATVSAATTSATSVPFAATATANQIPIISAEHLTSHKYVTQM
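TR-FRET between His-tagged MBNL1 and biotin-(CUG)12 RNA, detected with Tb anti-His antibody (0.055 ng/ul) and streptavidin-XL665 (5 nM), 60 min at room temperature. Compounds titrated 92 nM to 58 uM; 665/545 nm ratio normalized to buffer and complex controls.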
hERG WT inh – blocks the wildtype human KCNH2 potassium channel | U2OS, BacMam KCNH2, thallium flux FluxOr; active compounds read low | Q12809 | AID 720551 | 0.37% of 340,000 active | activity change, % at 1.84 µM;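 active = maximum activity change below -70%; inconclusive = maximum activity change between -70% and -50%; inactive = maximum activity change above -50%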
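U2OS cells were transduced with wild-type KCNH2 virus (2.03 x 10^8 / mL) for 4 h at room temperature, then cultured overnight at 37 C. Thallium flux was read with FluxOr dye. Rate constants were normalized to DMSO controls.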
CBFb-RUNX1 inh – inhibitors of human CBF-beta and RUNX1 interaction; AlphaScreen CBFb-His/RUNX1-biotin binding, biochemical; Potency, µM (series often up to 59.8 µM), hits mostly inhibitors; 230,000 tested, under 10 active; AID 1477
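AlphaScreen binding: CBFb-His and RUNX1-biotin (30 nM each) preincubated 20 min, compound added for 15 min, then nickel and streptavidin beads for 90 min, all at room temperature. Disruption of the interaction by any mechanism counts as activity.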
PLK1 PBD block – PLK1 (human) polo-box domain binding inhibition | P53350 | Plk1 PBD binding of FITC phosphopeptide, fluorescence polarization | Potency, µM, actives largely listed as inhibitors | 2.8% of 360,000 active; note: series mostly up to about 57 µM; nearly all actives have a fitted effect of over 65% in size
Numbers stand for hits; – = inactive; ? = inconclusive; · = not tested or not shown; [ ] = another dose, or the depositor's remark. Unless noted, calls come from the whole dose curve; as a rule, active = well fitted curve in the direction sought with a large enough effect; inconclusive = small, poorly fitted or top-dose-only effect, or another doubt; inactive = no such curve, though single readings can be large; an effect the other way counts as inactive or inconclusive.

SMILES	KCNH2 3.1 block	VDR inhibitor	MBNL1 CUG block	hERG WT inh	CBFb-RUNX1 inh	PLK1 PBD block
Cc1ccccc1C1C=C(c2ccc(Cl)cc2)Nc2nnnn21 (stereo unspecified)	·	–	·	·	·	·
Cc1oc2ncn(C)c(=O)c2c1C(=O)NCc1ccc(Cl)cc1	·	–	·	·	·	·
CC(C)(C)NC1=NCCNC(c2ccccc2)=C1	–	·	·	-88	·	–
CC(C)Cn1c(SCC(=O)c2c(N)n(C)c(=O)n(C)c2=O)nc2ccccc21	–	–	–	-116	–	–
COc1cc(NC(=O)C2CCCN(S(=O)(=O)c3cn(C)cn3)C2)cc(OC)c1 (stereo unspecified)	·	–	·	·	·	·
CCCCn1nnnc1NCc1cccnc1	–	–	–	–	–	3µM
CCN(CC#CCC(O)(c1ccccc1)c1ccccc1)C(C)C	–	–	·	–	–	26.7µM
COC(=O)C1=C(C(=O)OC)C(c2ccccc2O)c2sc(=O)[nH]c2S1 (stereo unspecified)	–	20µM	–	–	–	4.2µM
CC1CCN(S(=O)(=O)c2ccc3c(c2)N(CC(=O)NCCN(C)C)C(=O)CO3)CC1	·	–	·	·	·	·
Cc1cc(F)ccc1NC(=O)CS(=O)(=O)c1cccc2nsnc12	·	–	·	·	·	·
N#C/C(=C\c1cccc(Br)c1)C(=O)N1CCCCC1	–	50µM	–	–	·	?
Cc1ccc2c(c1)N(C(=O)N1CCC(C(=O)NCCc3ccc(Cl)cc3)CC1)CC(C)O2 (stereo unspecified)	·	–	·	·	·	·
COc1ccc(C(=O)NC(=S)Nc2ccc3oc(=O)ccc3c2)cc1OC	-99	–	·	–	–	–
O=C(Cn1nc2c(cc1=O)CCCC2)NCc1ccc(Cl)cc1	·	–	·	·	·	·
O=C(CSc1n[nH]c(=O)[nH]c1=O)N1CCCCCC1	–	?	–	–	–	27µM
CCN(CC(=O)NCc1ccc(F)cc1)C(=O)/C=C/c1cccs1	–	–	?	–	–	27µM
CC1CCC(NC(=O)CNC(=O)Cc2cccc3ccccc23)CC1 (stereo unspecified)	–	?	–	–	·	24µM
Cc1cccc(NCc2ccc(O)c3ncccc23)c1	–	–	–	–	?	3.4µM
O=C1C=CC(=O)N1CCCCCCCCCCN1C(=O)C=CC1=O	–	15.8µM	·	–	·	1.19µM
Cc1ccc(S(=O)(=O)N2CCCc3cc(NC(=O)c4c(F)cccc4F)ccc32)cc1	–	–	–	–	·	26.7µM
Cc1c2cnn(CC(=O)NC(C)C)c(=O)c2c(C)n1Cc1ccccc1Cl	·	–	·	·	·	·
CCOC(=O)C1=C(CN2CCN(c3cccc(Cl)c3)CC2)NC(=O)NC1c1ccc(Cl)cc1 (stereo unspecified)	·	–	·	·	·	·
Cc1ccc(OCCN2C(=O)C(=O)c3cc(C)ccc32)cc1	–	?	?	–	–	?
Cc1ccc(S(=O)(=O)c2cn(C)c3cc(N4CCCCCC4)c(F)cc3c2=O)cc1	·	–	·	·	·	·
[O]=[Bi][O][Bi]=[O]	·	–	·	·	·	·
SMILES	KCNH2 3.1 block	VDR inhibitor	MBNL1 CUG block	hERG WT inh	CBFb-RUNX1 inh	PLK1 PBD block
COc1ccccc1N1CCN(C(=O)c2cc3c(=O)n(C)c4ccccc4c3s2)CC1	·	–	·	·	·	·
Cc1cc(=O)[nH]c(SCC(=O)Nc2nc3ccccc3s2)n1	–	?	–	–	–	?
CCC1NC(=S)NC(C)=C1C(=O)c1ccccc1 (stereo unspecified)	-116	–	–	–	–	–
CC1(C)C2CCC1(CS(=O)(=O)N1CCOCC1)C(=O)C2 (stereo unspecified)	-70	–	–	–	–	–
CC(=O)Nc1ccc(C(=O)Nc2nc(-c3cccnc3)cs2)cc1	–	?	–	–	?	13µM
O=C1c2ccc(Oc3cccc([N+](=O)[O-])c3)cc2C(=O)N1c1ccccn1	–	?	?	·	–	10.6µM
CC(C)NC(=S)N(C)C1(c2ccccc2Cl)CCCCC1=O (stereo unspecified)	-93.2	–	·	–	–	–
CCS(=O)(=O)N1CCCC(C(=O)NCCOC)C1 (stereo unspecified)	·	–	·	·	·	·
Brc1cccc(CNCCCN2CCOCC2)c1	–	–	–	–	–	27µM
CC[C@H]1C=C[C@@H](C(C(=O)OC)C(=O)OC)CN1C(C)=O	–	79.4µM	·	–	·	26.7µM
Cc1ccc(C(C)NC(=O)/C(C#N)=C\c2c(C)[nH]c3ccccc23)cc1 (stereo unspecified)	–	?	–	–	–	24µM
COc1ccc(NC(=O)CCCN2C(=O)COc3ccc(C)cc32)cc1OC	·	–	·	·	·	·
